# Experimental data from PubChem BioAssay (NCATS).
# Records with an inconclusive call do not appear. Values without a mark were called inactive. Activity calls are given as the source filed them. Calls come from the whole dose curve; as a rule, active = well fitted cell-killing curve with a large enough effect; inconclusive = small, poorly fitted or top-dose-only effect, or effect the other way; inactive = flat fitted curve, though single readings scatter. Where a SMILES comes first, the peptide text is derived from it. [ ]: non-standard residue; d: D form.
# Test system: CAOV3
# Assay: Primary qHTS to identify gynecologic anti-cancer compounds using libraries of approved drugs and bioactive compounds (AID 1345084); note: nearly all actives have a fitted effect of over 55% in size
# Conditions: Gynecologic cancer cell panel viability, ATPlite luminescence, 48 h; series mostly up to 57.5 µM; activity change, negative = cytotoxicity: at the top concentration
# Procedure, shortened: (§1)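 Cells, 1,000 per well, plated 16 h, then exposed 48 h at 37 C to compounds. Viability by ATPlite luminescence after 15 min at room temperature.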
# % is set by controls: 0 for no effect and ±100 for the full control effect; potency is the fitted concentration of half-maximal effect.
Structure (SMILES),"activity change, negative = cytotoxicity",Potency
C[C@H](NCc1ccc(OCc2ccccc2F)cc1)C(N)=O,27.3%,–
CC(=O)N[C@H](Cc1ccc(O)cc1)C(=O)N[C@H](CCCN=C(N)N)C(=O)N[C@H](Cc1ccccc1)C(N)=O (Ac-[dY]-[dR]-[dF]-NH2),13.6%,–
Nc1ncnc2c1ncn2[C@H]1CCCO1,18.6%,–
CCC(=O)O[C@]1(C(=O)CCl)[C@@H](C)C[C@H]2[C@@H]3C[C@H](F)C4=CC(=O)C=C[C@]4(C)[C@@]3(F)[C@@H](O)C[C@@]21C,-12.8%,–
CCOc1ccc(-c2ccc(Cn3c(CC(C)(C)C(=O)O)c(SC(C)(C)C)c4cc(OCc5ccc(C)cn5)ccc43)cc2)cn1,–,inactive
CC1OC(OC2C(CO)OC(OCC3OC(OC(=O)C45CCC(C)(C)CC4C4=CCC6C7(C)CCC(OC8OC(C(=O)O)C(O)C(OC9OC(CO)C(O)C(O)C9O)C8O)C(C)(C)C7CCC6(C)C4(C)CC5)C(O)C(O)C3O)C(O)C2O)C(O)C(O)C1O (stereo not given),-1.08% [at 6.55 µM],–
CC1CCC2(C)C(CC(O)C(O)C23CO3)C1(C)CCC1=CC(=O)OC1O (stereo not given),26.8% [at 38.5 µM],–

# Test system: CASKI
# Assay: as above
# Conditions: Gynecologic cancer cell panel viability, ATPlite luminescence, 48 h; series mostly up to 57.5 µM; activity change, negative = cytotoxicity: at the top concentration
# Procedure, shortened: as §1
Structure (SMILES),"activity change, negative = cytotoxicity",Potency
CN1Cc2c(N)cccc2C(c2ccccc2)C1 (stereo not given),3.1%,–
C(#Cc1cccc(CN2CCOCC2)c1)CCN1CCCCC1,10.8%,–
C/C=C(\C)C(=O)O[C@H]1[C@H](O)[C@]2(COC(C)=O)[C@H](O)C[C@]3(C)C(=CCC4[C@@]5(C)CC[C@H](O[C@@H]6O[C@H](C(=O)O)[C@@H](O[C@@H]7O[C@H](CO)[C@@H](O)[C@H](O)[C@H]7O)[C@H](O)[C@H]6O[C@@H]6O[C@H](CO)[C@@H](O)[C@H](O)[C@H]6O)[C@](C)(CO)C5CC[C@]43C)[C@@H]2CC1(C)C (stereo not given in full),1.43% [at 11.6 µM],–
C[C@]12C=CC(=O)C=C1CC[C@@H]1[C@@H]2[C@@H](O)C[C@@]2(C)[C@H]1CC[C@]2(O)C(=O)COC(=O)CCC(=O)O,13.2%,–
CC1=C2[C@@H]([C@H](C)CC[C@H]2/C=C(\C)C(=O)O)[C@H](O)C1,0.635%,–
CC(=O)c1c(C)cc(O[C@@H]2O[C@H](CO)[C@@H](O)[C@H](O)[C@H]2O)cc1O,-1.07% [at 38.5 µM],–
OC[C@H]1O[C@@H](OCCc2ccc(O)cc2)[C@H](O)[C@@H](O)[C@@H]1O,-3.3%,–
C[C@@H]1C[C@H]2[C@@H]3CCC4=CC(=O)C=C[C@]4(C)[C@@]3(F)[C@@H](O)C[C@]2(C)[C@@]1(O)C(=O)COP(=O)(O)O,-2.14%,–
CC(=O)N1CCN(NC(=O)c2ccc(F)cc2)CC1,22.3%,–
NC(Cc1c[nH]c2ccccc12)C(=O)NC(CCC(=O)O)C(=O)O (stereo not given),10.3%,–
CC[C@H](/C=C/[C@@H](C)[C@H]1CC[C@H]2[C@@H]3CC=C4C[C@@H](O)CC[C@]4(C)[C@H]3CC[C@]12C)C(C)C,17.1% [at 6.55 µM],–
CCOc1ccc(C(Nc2ccccn2)c2ccc3ccc(C)nc3c2O)cc1C (stereo not given),-3.39%,–
COc1cc(C2Oc3c(OC)cc(/C=C/C(=O)OC[C@H]4O[C@@H](OC(C)(C)C(=O)O)[C@H](O)[C@@H](O)[C@@H]4O)cc3C2CO)ccc1O (stereo not given in full),3.29% [at 25.3 µM],–
COC1=CC(=O)C[C@@H](C)[C@]12Oc1cc(OC)cc(OC)c1C2=O,6.38% [at 38.5 µM],–
COc1c(C)c(OCC=C(C)C)cc2c1C(=O)NC2=O,0.132%,–
C[C@]12CCC(=O)C=C1[C@@H](O)C[C@@H]1[C@@H]2[C@@H](O)C[C@@]2(C)[C@H]1CC[C@]2(O)C(=O)CO,3.27%,–
Cn1c(=O)cc(N2CCCC(N)C2)n(Cc2ccccc2C#N)c1=O (stereo not given),7.44%,–
CC(=O)O[C@H]1C[C@@H]2[C@]3(CC[C@]4(C)[C@@H](C5(C)CCC(C(C)(C)O)O5)[C@@H](O)C[C@@]24C)C[C@@]32CC[C@H](O[C@@H]3OC[C@@H](O)[C@H](O)[C@H]3O)C(C)(C)[C@H]12 (stereo not given in full),-22.6% [at 25.3 µM],–
COc1cc(C[C@H]2COC(=O)[C@@H]2Cc2ccc(O)c(OC)c2)ccc1O,3.5% [at 38.5 µM],–

Structure (SMILES),"activity change, negative = cytotoxicity",Potency
CCC(=O)NS(=O)(=O)c1ccc(-c2c(-c3ccccc3)noc2C)cc1,6.82%,–
C=CC(C)(O)CO[C@@H]1O[C@H](CO)[C@@H](O)[C@H](O)[C@H]1O (stereo not given in full),-21%,–
Clc1ccc(CN[C@H]2CCN(c3ncc(Br)cn3)C2)c(Cl)c1,-0.462%,–
CC(C)C(=O)c1cn(CC(=O)COc2ccc(Oc3ccccc3)cc2)c2ccc(C(=O)O)cc12,18%,–
CC(C)C1=CC2=CCC3[C@](C)(CCC[C@@]3(C)C(=O)O)C2CC1O (stereo not given in full),10.7% [at 38.5 µM],–
CC[C@H]1OC(=O)C[C@@H](O)[C@H](C)[C@@H](O[C@@H]2O[C@H](C)[C@@H](O)[C@H](N(C)C)[C@H]2O)[C@@H](CCN2C[C@H](C)C[C@H](C)C2)C[C@@H](C)C(=O)/C=C/C(C)=C/[C@@H]1CO[C@@H]1O[C@H](C)[C@@H](O)[C@@H](OC)[C@H]1OC,-1.3%,–
CC(C)NC[C@H](O)COc1ccc(CCOCC2CC2)cc1,12.6%,–
CC(=O)OC(C)OC(=O)C(C)c1ccc(-c2ccccc2)c(F)c1 (stereo not given),15.5%,–
C=C1C(=O)O[C@H]2[C@H]1[C@@H](OC(=O)C(C)CO)C[C@@]1(C)[C@H](O)CCC(=O)[C@H]21 (stereo not given in full),-0.872% [at 38.5 µM],–
CCC(C)(O)C(O)C(=O)OCc1ccc(O[C@@H]2O[C@H](CO)[C@@H](O)[C@H](O)[C@H]2O)c(OC)c1 (stereo not given in full),11% [at 25.3 µM],–
NS(=O)(=O)OC[C@@H]1C[C@@H](n2ccc3c(N[C@H]4CCc5ccccc54)ncnc32)C[C@@H]1O,–,inactive
COc1ccc(C[C@H](N)C(=O)N[C@H]2[C@@H](O)[C@H](n3cnc4c(N(C)C)ncnc43)O[C@@H]2CO)cc1,–,1580 nM (active)
C[C@H](NCc1ccc(OCc2ccccc2F)cc1)C(N)=O,3.95%,–
CC(=O)N[C@H](Cc1ccc(O)cc1)C(=O)N[C@H](CCCN=C(N)N)C(=O)N[C@H](Cc1ccccc1)C(N)=O (Ac-[dY]-[dR]-[dF]-NH2),5.52%,–
Nc1ncnc2c1ncn2[C@H]1CCCO1,1.56%,–
CCC(=O)O[C@]1(C(=O)CCl)[C@@H](C)C[C@H]2[C@@H]3C[C@H](F)C4=CC(=O)C=C[C@]4(C)[C@@]3(F)[C@@H](O)C[C@@]21C,5.49%,–
CCOc1ccc(-c2ccc(Cn3c(CC(C)(C)C(=O)O)c(SC(C)(C)C)c4cc(OCc5ccc(C)cn5)ccc43)cc2)cn1,–,inactive
CC1OC(OC2C(CO)OC(OCC3OC(OC(=O)C45CCC(C)(C)CC4C4=CCC6C7(C)CCC(OC8OC(C(=O)O)C(O)C(OC9OC(CO)C(O)C(O)C9O)C8O)C(C)(C)C7CCC6(C)C4(C)CC5)C(O)C(O)C3O)C(O)C2O)C(O)C(O)C1O (stereo not given),0.241% [at 6.55 µM],–
CC1CCC2(C)C(CC(O)C(O)C23CO3)C1(C)CCC1=CC(=O)OC1O (stereo not given),11.7% [at 38.5 µM],–
